{
  "source": "PubChem BioAssay (EPA / NIEHS)",
  "note": "Records with an inconclusive call do not appear. Calls of active or inactive are those of the source. The calls were made as follows: active = hit-call score of the fitted dose curve at least 0.9, where 1 is the maximum; inconclusive = response in the unintended direction; inactive = score below 0.9.",
  "data": [
    {"target": "bovine Gamma-Aminobutyric Acid Type A Receptor Agonist (GABAR Agonist), GABRA1 (gene 780973) (UniProt P08219)", "sequence (P08219 whole entry, looked up)": "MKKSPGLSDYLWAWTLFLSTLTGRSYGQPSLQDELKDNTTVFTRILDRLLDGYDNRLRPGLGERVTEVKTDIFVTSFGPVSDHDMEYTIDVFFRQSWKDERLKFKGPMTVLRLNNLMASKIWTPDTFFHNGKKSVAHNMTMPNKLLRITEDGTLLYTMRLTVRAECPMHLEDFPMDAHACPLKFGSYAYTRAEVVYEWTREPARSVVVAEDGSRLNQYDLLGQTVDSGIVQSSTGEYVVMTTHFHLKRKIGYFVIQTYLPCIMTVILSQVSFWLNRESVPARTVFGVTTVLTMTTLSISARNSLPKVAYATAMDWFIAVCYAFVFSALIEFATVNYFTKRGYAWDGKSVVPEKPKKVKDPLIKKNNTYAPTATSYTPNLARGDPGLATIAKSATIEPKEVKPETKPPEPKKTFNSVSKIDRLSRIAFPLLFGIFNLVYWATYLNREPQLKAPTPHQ", "experiment": "NVS_LGIC_bGABAR_Agonist: NovaScreen (NVS) Ligand-Gated Ion Channel Assay for bovine Gamma-Aminobutyric Acid Type A Receptor Agonist (GABAR Agonist) (AID 2283338)", "outline": "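Radioligand binding to bovine cerebellar membranes in agonist format, read by filter-based scintillation counting after 1 h. Primary screen in duplicate at 25 uM, with actives followed in concentration series. Gain of signal versus DMSO.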", "values": [
      {"smiles": "CCOc1ccc2c(c1)C(C)=CC(C)(C)N2", "outcome": "inactive"},
      {"smiles": "CC(C)(C)c1cc(O)c(C(C)(C)C)cc1O", "outcome": "inactive"},
      {"smiles": "Cc1cccc([N+](=O)[O-])c1C", "outcome": "inactive"},
      {"smiles": "CC(=O)OCCOCCOCCOC(C)=O", "outcome": "inactive"},
      {"smiles": "Cc1ccc(C(C)C)c(O)c1", "outcome": "inactive"},
      {"smiles": "COc1cc(C=O)ccc1O", "outcome": "inactive"}
    ]}
  ]
}
